# About 83,000 compounds went through this panel and 20% of them were active in at least one assay; those are over-represented in the sample as a whole.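 A percent growth of 40 corresponds to 60% growth inhibition; 0 means no net growth; -100 means all cells died. Active threshold: below 10.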 A number with no mark means an inactive call. The source made the active and inactive calls.
# What was measured:
# Assay in all cases: NCI-60 one-dose screen, 48 h (100 = growth as untreated, 0 = no growth, -100 = all killed)
# Conditions in all cases: 10 µM unless noted
# NCI-H23 lung = tested on: NCI-H23 lung
# NCI-H226 lung = tested on: NCI-H226 lung
# NCI-H322M lung = tested on: NCI-H322M lung
# HOP-62 NSCLC = tested on: HOP-62 NSCLC
# NCI-H460 lung = tested on: NCI-H460 lung
# HOP-92 NSCLC = tested on: HOP-92 NSCLC
# NCI-H522 lung = tested on: NCI-H522 lung
# A549/ATCC NSCLC = tested on: A549/ATCC NSCLC
# 786-0 renal = tested on: 786-0 renal
# COLO 205 colon = tested on: COLO 205 colon
# DU-145 prostate = tested on: DU-145 prostate
# MALME-3M melanoma = tested on: MALME-3M melanoma
# MDA-MB-231 breast = tested on: MDA-MB-231 breast
# RXF 393 renal = tested on: RXF 393 renal
# SF-268 CNS = tested on: SF-268 CNS
# SF-295 CNS = tested on: SF-295 CNS
# SF-539 CNS = tested on: SF-539 CNS
# UACC-257 melanoma = tested on: UACC-257 melanoma
# M14 melanoma = tested on: M14 melanoma
Compound,growth (NCI-H23 lung),growth (NCI-H226 lung),growth (NCI-H322M lung),growth (HOP-62 NSCLC),growth (NCI-H460 lung),growth (HOP-92 NSCLC),growth (NCI-H522 lung),growth (A549/ATCC NSCLC),growth (786-0 renal),growth (COLO 205 colon),growth (DU-145 prostate),growth (MALME-3M melanoma),growth (MDA-MB-231 breast),growth (RXF 393 renal),growth (SF-268 CNS),growth (SF-295 CNS),growth (SF-539 CNS),growth (UACC-257 melanoma),growth (M14 melanoma)
CN1CCN(CCNc2nccc(-c3c(-c4cccc(O)c4)nc4sccn34)n2)S1(=O)=O,46.1%,100%,70.2%,79.3%,57.3%,49%,46.2%,88%,93.2%,17.6%,56.5%,-20% (active),24.3%,39.2%,85.6%,95.9%,79.9%,-10.6% (active),-4.02% (active)
CC(C)=CCC[C@](C)(O)[C@H]1CC[C@]2(C)[C@@H]1CC[C@@H]1[C@@]3(C)C/C(=C/c4ccccc4)C(=O)C(C)(C)[C@@H]3CC[C@]12C,84.7%,93.7%,93.7%,92.2%,91.1%,78.8%,77.9%,85.1%,92.2%,99.9%,85.3%,78.6%,85.5%,95.3%,94.7%,109%,90.4%,104%,96.5%
NC(=O)CSSCC(N)=O,99.2%,108%,96.9%,103%,111%,83.8%,92.1%,93.1%,95.3%,108%,104%,93.3%,109%,117%,97.9%,97.1%,102%,95.8%,93.2%
COc1cc(NC(=O)CSc2nc3ccc(C)cc3c(=O)n2Cc2ccccc2)cc(OC)c1OC,74.2%,24.7%,63.4%,45.5%,57.3%,0.585% (active),31.9%,66.6%,43.3%,88.6%,80.7%,49.8%,35.5%,24.3%,69.1%,79.9%,11.8%,61.3%,65.6%
O=C1c2ccccc2C(=O)c2c([N+](=O)[O-])ccc(Cl)c21,89.3%,102%,99.7%,111%,101%,76.5%,59.2%,93.7%,96.6%,116%,101%,116%,103%,94.3%,87.4%,116%,99.1%,96.2%,108%
COc1cc2c(c(OC)c1OC)-c1ccc(NNC(=S)N(Cc3cccc(C[N+](Cc4cccc(CNC56CC7CC(CC(C7)C5)C6)c4)(Cc4cccc(CNC56CC7CC(CC(C7)C5)C6)c4)Cc4cccc(CN(C(=S)NNc5ccc6c(cc5=O)[C@@H](NC(C)=O)CCc5cc(OC)c(OC)c(OC)c5-6)C56CC7CC(CC(C7)C5)C6)c4)c3)C34CC5CC(CC(C5)C3)C4)c(=O)cc1[C@@H](NC(C)=O)CC2 (some centres undefined),20.7%,-8.38% (active),49.6%,48.6%,2.48% (active),-5.87% (active),-22.8% (active),20.9%,11%,-56.9% (active),21.3%,-48.1% (active),-26.3% (active),20.2%,18.3%,20.3%,0.867% (active),43.1%,-53.4% (active)
O=C(O)c1ccc2c(c1)C(=O)N(Cc1ccccc1)C2=O,98.5%,92.7%,96%,95.8%,102%,86.2%,91.4%,101%,95.5%,107%,102%,97.4%,101%,103%,98%,95%,103%,74.2%,100%
Cc1ccc(C(=O)/C(=C\c2ccc([N+](=O)[O-])cc2)S(=O)Cc2ccc(F)cc2)cc1 (centres undefined),31.6%,41.5%,72.6%,21.5%,15%,27.2%,-12% (active),73.2%,-66.1% (active),2.86% (active),18.6%,-3.22% (active),11%,-80% (active),19.5%,62.5%,15.4%,91.6%,28.2%
NS(=O)(=O)c1ccc(CCN2C(=O)C=CC2=O)cc1,94.6%,101%,97.3%,97.1%,115%,108%,84.6%,104%,106%,123%,109%,102%,104%,111%,100%,102%,101%,101%,107%
O=C1NN(C(=O)c2ccccc2)C(c2ccc(Cl)c(Cl)c2)=C/C1=C\c1ccc([N+](=O)[O-])cc1,85.3%,88.7%,98%,101%,83%,3.02% (active),63.8%,96.2%,102%,27.9%,108%,88.3%,80.4%,74.3%,74.8%,88.5%,90.5%,96.5%,41.8%
O=C(/C=C/c1c(-c2ccc(Cl)cc2)nn(-c2ccccc2)c1C(F)(F)F)c1ccc(Cl)cc1,80.8%,101%,93.3%,90.9%,82.3%,65.1%,78.9%,81.3%,95.9%,110%,108%,104%,79.5%,88.4%,105%,96.5%,102%,104%,90.5%
CC(=O)OC[C@]12CC[C@@H](C(=O)CBr)[C@@H]1[C@H]1CC[C@@H]3[C@@]4(C)CC[C@H](OC(C)=O)C(C)(C)[C@@H]4CC[C@@]3(C)[C@]1(C)CC2,95.4%,100%,103%,103%,105%,96%,-63.9% (active),106%,95.1%,101%,100%,89.2%,110%,99.7%,89.9%,106%,91.7%,108%,87.2%
COCc1cnccc1NC1CCCCCC1,103%,95.7%,98.6%,99.9%,108%,91.2%,89.9%,96.3%,106%,121%,108%,105%,101%,100%,101%,101%,101%,99.5%,94.2%
COc1ccc(/C=C/c2nc(Nc3ccc(S(=O)(=O)Nc4nc(C)cc(C)n4)cc3)c3ccccc3n2)cc1,78.1%,68.9%,29%,75.6%,63%,66.4%,68.5%,42.2%,78.8%,59.8%,71.3%,89.6%,61.3%,94.3%,75.3%,63.8%,96.8%,78.6%,47.1%
CCN(c1ccccc1)S(=O)(=O)c1cc([N+](=O)[O-])ccc1Cl,80.2%,36.4%,73.3%,105%,106%,49.9%,23.7%,102%,97.4%,129%,94%,67.6%,56.3%,40.7%,77.4%,110%,36.2%,64.6%,70.9%
C=C1C(=O)O[C@H]2[C@H]1CC/C(CNS(=O)(=O)c1cccc3ccccc13)=C\CC[C@@]1(C)O[C@@H]21,57.9%,57.8%,91.2%,94.9%,73.8%,12.1%,-63.9% (active),83.5%,26.1%,8.89% (active),25.5%,-18.4% (active),43.6%,-14.9% (active),58%,82.2%,49.2%,70.4%,31.7%
